# This is a sample that favours compounds with a hit; in the whole collection about 2.2% have one here.
# M4 ag = agonists of human muscarinic M4 receptor (CHRM4). activation, % at 3 µM. AID 624127. CHO-K1 hM4/Gqi5, Fluo-8 calcium fluorescence; vehicle 0%, full acetylcholine response 100%. hit rate 0.14% among 360,000;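 active = activation above the run mean over all test wells plus 3 SD, cut at about 32% in these data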;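 note: peak over basal fluorescence ratio per well then scaled between controls; 0% = DMSO wells and 100% = acetylcholine at EC100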
# Target sequence (P08173 whole entry, looked up): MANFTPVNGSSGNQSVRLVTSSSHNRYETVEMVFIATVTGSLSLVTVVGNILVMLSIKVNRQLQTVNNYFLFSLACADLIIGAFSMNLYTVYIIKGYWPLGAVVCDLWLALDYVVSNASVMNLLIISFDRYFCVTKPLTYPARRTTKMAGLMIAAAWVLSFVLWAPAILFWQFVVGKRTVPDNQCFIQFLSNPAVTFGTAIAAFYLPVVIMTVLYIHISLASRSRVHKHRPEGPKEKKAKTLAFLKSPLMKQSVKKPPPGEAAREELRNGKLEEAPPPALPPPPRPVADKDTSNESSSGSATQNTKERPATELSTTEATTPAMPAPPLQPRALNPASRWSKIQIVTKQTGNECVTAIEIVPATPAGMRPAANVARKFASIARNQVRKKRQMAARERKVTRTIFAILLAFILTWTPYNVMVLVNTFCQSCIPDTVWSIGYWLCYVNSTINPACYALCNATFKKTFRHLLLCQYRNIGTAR
# CHRM1 PAM = potentiates human M1 receptor response to acetylcholine; hit rate 0.088% among 360,000; P11229; activation, % at 3 µM; AID 588819; CHO-K1 hM1, Fluo-8 calcium fluorescence, ACh EC20; 0% = ACh EC20, 100% = maximal ACh; in the data active = activation above about 19%, passing the limit was not always enough
# M4 antag = antagonists of human muscarinic M4 receptor (CHRM4); CHO-hM4 cells, ACh EC80, Fluo-8 calcium fluorescence; P08173; hit rate 0.73% among 360,000; inhibition, % at 3 µM;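 active = inhibition above its plate's cutoff, the mean inhibition of sample wells plus 3 SD, cut at about 27% in these data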;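 note: 0% = acetylcholine EC80 with DMSO and 100% = DMSO without agonist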
# CHRM4 PAM = positive allosteric modulators of human muscarinic M4 receptor | CHO-K1 hM4/Gqi5, Fluo-8 calcium fluorescence, ACh EC20; 0% = ACh EC20, 100% = maximal ACh | P08173 | activation, % at 3 µM | hit rate 0.4% among 360,000 | AID 624126;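 active = activation above its plate's cutoff, the mean activation of sample wells plus 3 SD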
# M1 antag = blocks human M1 muscarinic receptor; P11229; CHO-K1 hM1, Fluo-8 calcium fluorescence, ACh EC80 antagonist; inhibition, % at 3 µM; hit rate 1.3% among 360,000; AID 588852;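 active = percent inhibition above its own plate's cutoff, namely the mean of that plate's compound wells plus 3 SD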;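 note: peak over basal fluorescence ratio during 140 s after agonist addition; 0% = ACh EC80 plus DMSO and 100% = DMSO alone without agonist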
# CHRM1 agonist = agonists of human M1 muscarinic receptor; P11229; CHO-K1 hM1, Fluo-8 calcium fluorescence, agonist mode; 0% DMSO, 100% acetylcholine EC100; activation, % at 3 µM; hit rate 0.33% among 360,000; AID 588814;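 active = activation above the run's mean compound activation plus 3 SD, cut at about 16% in these data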;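 note: peak over basal fluorescence ratio within a 140 s kinetic read after compound addition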
# Active calls of the source: *.
SMILES,M4 ag,CHRM1 PAM,M4 antag,CHRM4 PAM,M1 antag,CHRM1 agonist
CN(C)c1ccc(C2CC(=O)NC3=C2C(=O)CC(C)(C)C3)cc1 (configuration not stated),-0.3,-6.9,3.7,-6.4,8.4,-11.3
CN(C(=O)COC(=O)c1ccc2ccccc2n1)C1CCCCC1,1.8,3.3,1.5,24.9*,-11.5,-4.1
CCOC(=O)c1c(C)[nH]c(C(=O)OCC(=O)Nc2sccc2C(N)=O)c1C,19.3,-16.4,13.4,-11.2,30.7*,-0.3
CC(=O)N1CCOc2ccc(S(=O)(=O)Nc3ccc(Cl)cn3)cc21,0.4,-4.3,3.2,0.9,13.7,-2.3
O=C(CNC(=O)c1nc[nH]c1C(=O)NCC(=O)OCc1ccccc1)OCc1ccccc1,22.2,-13.9,17.4,-8.5,31.0,-3.0
CC(C)(O)C#Cc1ccc(CN2CCN(C3CCCC3)C(CCO)C2)cc1 (configuration not stated),1.1,-22.2,27.8*,-43.8,52.6*,-7.2
CN(CCOc1ccc(Cl)cc1)C(=O)c1cccc(S(=O)(=O)N2CCN(Cc3ccccc3)CC2)c1,14.8,-14.5,19.8,-5.5,39.7*,-0.3
O=C(Nc1cccc(-c2nc3ccccc3s2)c1)c1cc(=O)c2ccccc2o1,4.8,4.0,-1.5,5.3,-6.0,-4.5
CSCCC(NS(=O)(=O)c1ccc(Cl)cc1)C(=O)OCC(=O)c1c(C)[nH]c2ccccc12 (configuration not stated),14.8,-5.8,32.7*,-12.7,14.2,-1.2
Cc1ccc2c(c1)CCCN2CC(=O)Nc1cccc(S(=O)(=O)N2CCCC2)c1,5.3,-17.2,16.1,-7.7,32.4*,-8.1
COc1ccc(CN(C(=O)c2snc(C(N)=O)c2N)C(C)C(=O)NCc2ccc(F)cc2)cc1 (configuration not stated),8.6,0.1,-21.7,-1.3,-1.1,1.5
COc1ccccc1OCC(=O)NCC1CCCN(C(=O)c2cccc(C)c2)C1 (configuration not stated),2.4,6.0,-7.2,2.3,-14.7,1.6
CCO/C=C1\C(=O)N(CC)c2ccccc21,-0.1,-0.9,4.1,-8.6,3.9,-3.6
CSCc1nc2scc(-c3ccccc3)c2c(=O)[nH]1,0.9,1.3,-11.6,8.7,4.4,-1.8
Clc1ccc(/C=N/Nc2nnc(Cl)c3ccccc23)cc1,-0.6,5.4,-5.6,-0.2,-7.6,-4.8
O=c1c2ccccc2nc(SCc2cccc(F)c2)n1-c1cccc(S(=O)(=O)N2CCCC2)c1,0.6,-7.1,-1.4,-7.7,8.6,-4.6
CN(C)c1ccc(NC2=C(Cl)C(=O)c3ccccc3C2=O)cc1,-1.7,-9.0,36.5*,-14.0,20.8,-11.5
COc1ccc(/C=C2\C(=O)NCC(=O)N2Cc2ccccc2)cc1,14.1,0.4,-10.4,10.4,7.0,-1.2
CCN(CC)CC(=O)N1c2ccccc2Sc2ccc(Cl)cc21,-0.2,-19.7,85.4*,-18.3,99.2*,-3.7
O=C(Nc1ccc2snnc2c1)Nc1cccc2ccccc12,11.6,-7.0,0.9,-5.3,-9.2,17.3*
Cc1cc([N+](=O)[O-])nn1CC(=O)Nc1ccccn1,0.5,-0.1,-1.8,24.8*,-6.7,-5.6
COc1ccc(/C=C/CN2CCC(CO)(Cc3ccccc3Cl)CC2)cc1,9.8,-30.8,11.0,-15.8,30.6*,-9.3
CCN(CC)CC(C)(C)COC(=O)c1oc2ccccc2c1C,0.1,-21.6,-8.1,-11.2,32.5*,-7.1
CCOC(=O)C1(CC2CCCCO2)CCN(Cc2cc3ccccc3[nH]2)CC1 (configuration not stated),124.8*,-31.9,59.4*,-23.7,28.6*,62.2*
COC(=O)Cc1ccc(OC2(C)CCN(Cc3csc4ccccc34)C2)cc1 (configuration not stated),1.1,-25.8,54.2*,-13.3,29.0*,-9.2
SMILES,M4 ag,CHRM1 PAM,M4 antag,CHRM4 PAM,M1 antag,CHRM1 agonist
COc1cc(NC(=O)COc2cc(O)c3c(c2)OC(C)(C)CC3=O)cc(OC)c1OC,30.6,-28.6,2.8,-9.6,51.5*,4.4
CCOC(=O)N1CCN(C(=O)c2ccc(N(Cc3ccccc3Cl)S(C)(=O)=O)cc2)CC1,-0.9,32.3*,1.4,4.8,-5.0,2.9
C=CCNCC#CCOc1ccc(OC)cc1,-0.1,8.2,-4.7,1.4,-9.6,-3.7
Cc1c(O)cc2c(c1O)C(=O)CC(c1ccccc1)O2 (configuration not stated),60.0*,-33.2,93.7*,-17.3,101.9*,58.5*
CC1CN=C(NC2CCCCC2C)S1 (configuration not stated),0.4,-3.7,27.2*,-9.1,6.7,-5.8
O=C(NCCN1CCOCC1)c1ccc2c(c1)N(Cc1ccc(Cl)cc1)C(=O)CS2,3.2,-29.3,6.3,-14.8,28.2*,-10.9
COc1ccc([N+](=O)[O-])cc1NC1CCN(C(=O)c2cccs2)CC1,3.3,13.3,-2.5,17.7*,1.6,-0.3
CC(=O)Nc1ccc(NC(=O)C(NC(=O)c2ccc(Cl)cc2)C(C)C)cc1 (configuration not stated),-0.5,-1.2,-4.0,3.4,-3.1,-4.6
O=C(NCc1cccc(Cl)c1)c1cc(=O)[nH]c2ccccc12,0.2,0.3,-3.5,-9.2,6.6,-4.2
CCOC(=O)C1=NN(C(=O)c2ccc(C)cc2)C(O)(c2ccc(Cl)cc2)C1 (configuration not stated),11.2,-5.1,0.1,-0.1,3.2,22.0*
CCN1/C(=C/C(C)=C/c2sc3ccccc3[n+]2CC)Sc2ccccc21,9.2,-23.6,34.5*,-17.5,47.6*,11.2
O=S(=O)(c1cccs1)N1CCN(c2ccnc3cc(Cl)ccc23)CC1,-1.2,-1.4,100.3*,-17.4,-2.5,-4.1
CN1CCN(S(=O)(=O)c2ccc(NC(=O)c3cccc(S(=O)(=O)N4CCCC4)c3)cc2)CC1,1.3,-22.6,36.7*,-19.1,97.9*,-5.2
COc1ccccc1-c1nnc2n1N=C(C)CS2,1.1,2.4,16.8,10.2,-8.0,-4.7
CN(C)S(=O)(=O)c1cccc(NC(=O)c2cccc(S(=O)(=O)N3CCCCCC3)c2)c1,16.0,-21.0,-7.8,-16.6,32.5*,-4.5
CCOC(=O)c1c(CN2CCC(C)CC2)n(C)c2cc(Br)c(OC)cc12,-1.5,2.8,-2.2,4.3,-2.5,-6.3
C[C@H]1CN([C@@H](C)CO)C(=O)Cc2cc(NS(=O)(=O)c3cccs3)ccc2O[C@H]1CN(C)S(=O)(=O)c1cn(C)cn1,3.4,-6.0,31.9*,-14.3,8.8,-8.6
